Among all 5,500 compounds or so, about 2,000 (36%) were called active. Another 18% or so got no clear call; they are omitted. Rule as the data show it: active = normalized growth mostly below about 0.91 (no sharp cut-off); inconclusive = no clear call, values can overlap the other calls; inactive = mostly above about 0.92. The list shows a part of the results.
Assay: chemical genetic growth profiling, strain panel (AID 1159580);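 also: tested at 20 µM; growth read once vehicle control cultures reached saturation at 30 °C; 1 = growth at the plate median or of vehicle wells; lower values mean less growth of the strain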
Conditions: growth OD

Measured: normalized growth

O=c1cc(C(F)(F)F)[nH]c2cc(Cl)cc(Cl)c12
active: S. cerevisiae deletion strains, locus YAL013W, strain DEP1, hits give low values 0.59 | S. cerevisiae deletion strains, locus YBR229C, strain ROT2, hits give low values 0.47 | S. cerevisiae deletion strains, locus YCL061C, strain MRC1, hits give low values 0.649 | S. cerevisiae deletion strains, locus YDL101C, strain DUN1, hits give low values 0.513 | S. cerevisiae deletion strains, locus YDR150W, strain NUM1, hits give low values 0.627 | S. cerevisiae deletion strains, locus YEL061C, strain CIN8, hits give low values 0.745 | S. cerevisiae deletion strains, locus YGR078C, strain PAC10, hits give low values 0.475 | S. cerevisiae deletion strains, locus YHR030C, strain SLT2, hits give low values 0.564 | S. cerevisiae deletion strains, locus YHR087W, strain rtc3, hits give low values 0.544 | S. cerevisiae deletion strains, locus YJR043C, strain POL32, hits give low values 0.697 | S. cerevisiae deletion strains, locus YJR075W, strain HOC1, hits give low values 0.514 | S. cerevisiae deletion strains, locus YLR039C, strain RIC1, hits give low values 0.356 | S. cerevisiae deletion strains, locus YLR058C, strain SHM2 (second series), hits give low values 0.694 | S. cerevisiae deletion strains, locus YLR085C, strain ARP6, hits give low values 0.487 | S. cerevisiae deletion strains, locus YLR262C, strain YPT6, hits give low values 0.428 | S. cerevisiae deletion strains, locus YML094W, strain GIM5, hits give low values 0.854 | S. cerevisiae deletion strains, locus YMR219W, strain ESC1, hits give low values 0.612 | S. cerevisiae deletion strains, locus YMR263W, strain SAP30, hits give low values 0.456 | S. cerevisiae deletion strains, locus YMR307W, strain GAS1, hits give low values 0.561 | S. cerevisiae deletion strains, locus YNL128W, strain TEP1, hits give low values 0.881 | S. cerevisiae deletion strains, locus YNL153C, strain GIM3, hits give low values 0.534 | S. cerevisiae deletion strains, locus YNL298W, strain CLA4 (second series), hits give low values 0.742 | S. cerevisiae deletion strains, locus YNL322C, strain KRE1, hits give low values 0.798 | S. cerevisiae deletion strains, locus YNR030W, strain Alg12, hits give low values 0.664 | S. cerevisiae deletion strains, locus YPL055C, strain LGE1, hits give low values 0.523 | S. cerevisiae deletion strains, locus YPL241C, strain CIN2, hits give low values 0.748 | S. cerevisiae strains, strain wild type, hits give low values 0.836
inactive: S. cerevisiae deletion strains, locus YJL187C, strain SWE1, hits give low values 1.01 | S. cerevisiae deletion strains, locus YPR135W, strain CTF4, hits give low values 0.714

From PubChem BioAssay AID1159580 (chemical genetic matrix, 2015)
